In the supplement of paper PMC6555819:

What was measured:
Assay in all cases: PBM binding z-score (relative to random genomic background probes); higher = stronger binding; sequences stand for … in GC…GCGATTGACAGCGTAGAATGAAGG
[1] = system: RARb homodimer (NR concentration 270 nM)
How it was run: (§1)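 Custom Agilent 4×180K protein-binding microarrays carried double-stranded probes. Their 34-nt variable regions held direct-repeat seeds, single-nucleotide variants, half-site ablations and random human genomic background sequences. Arrays were incubated 1 h with ligand-free nuclear receptor dimers in PBS pH 7.4, 2% milk, 0.02% Triton X-100, 1 mM DTT, 0.2 mg/mL BSA and 0.4 mg/ml salmon testes DNA. Antibodies against each partner (one per run) detected binding, and scanned fluorescence was regression-normalized. Binding z-scores use random background probes as reference.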

[2] = system: RARg:RXRa (NR concentration 270 nM, RXRa partner concentration 90 nM)
How it was run: as §1

[3] = system: RARg homodimer (NR concentration 270 nM)
How it was run: as §1

[4] = system: RXRa DBDmut IVT, anti-RXR (DBD mutation: RXRa K156A/R161A, NR concentration 90 nM)
How it was run: as §1

[5] = system: RXRa homodimer (NR concentration 180 nM)
How it was run: as §1

[6] = system: THRa:RXRa (NR concentration 90 nM, RXRa partner concentration 90 nM)
How it was run: as §1

[7] = system: THRa homodimer (NR concentration 90 nM)
How it was run: as §1

[8] = system: VDR homodimer (NR concentration 270 nM)
How it was run: as §1

Sequence	PBM binding z-score [1]	PBM binding z-score [2]	PBM binding z-score [3]	PBM binding z-score [4]	PBM binding z-score [5]	PBM binding z-score [6]	PBM binding z-score [7]	PBM binding z-score [8]
AGAATGAGGTTATTAAGATCCGGGAATTGCGGTC	0.644	0.904	0.682	1.93	1.68	2.29	0.695	0.784
CGAACTATGTCATTGACAGGACAGTGAATAGTAA	0.32	0.772	0.637	0.491	0.127	0.297	-0.398	0.0338
ATCGAAAGGTCGTGATGTGAGTATACAGAAAGGC	2.33	3.91	3.35	1.1	4.56	2.34	0.0191	0.997
ATATGTAGGCTACATCCGGGTCATTCAGGCTATG	2.14	1.7	1.22	0.518	1.95	2.91	2.14	2.15
TGTAGTTGGTCACGGAGGTCACACACGACGGGTA	4.39	4.74	4.47	-0.214	4.76	3.6	2.44	2.45
TGTCAAAGTTCAAAGCTAACGTAAGTATCCACAC	3.48	5.47	5.72	4.37	4.59	1.76	-0.21	3.56
GCGACTGGGGCATCAGCAGGTTACCACAACTTAA	1.08	0.941	0.32	-0.0403	0.38	0.805	-0.203	-0.222
CATACAGGGTCTGCTAGGCCAGAGTAGGGACGGC	-0.0672	-0.0355	0.276	-0.952	0.034	0.13	-0.32	-0.486
GCAGACAGGTGAAACGCAGGTAACTCACGGTGGC	-0.171	0.892	0.295	-0.351	0.662	0.832	-0.7	-0.778
ACTAGCAGGCCAAGGGTCATTCAAGATTAGTCCG	3.62	4.15	3.24	0.96	4.5	3.12	0.107	2.6
ATATGTAGGTGATCGGGTCATTCAGTTTGCGCAT	2.55	2.48	1.78	1.09	2.44	2.91	2.14	3.46
CCTAGTTGGTCAGCAGGTCACACACCGGATATGA	3.43	3.52	3.44	0.217	3.16	2.77	1.35	1.05
GCGACTGAGGCATCAGCAGGTTACCATAACTTAA	-0.000366	-0.216	-0.35	-0.168	-0.0735	0.371	-0.148	-0.64
CGAACTGGGTCATCCAGGACAGTGAATACATTGA	2.71	3.55	3.7	1.35	2.99	3.48	1.25	1.8
CCGACTGGGGCCTAAGGTTACCATAAGCCAGCCC	1.1	0.451	-0.117	-0.875	0.652	2	1.26	0.0794
